Where a name gives a salt, the structure may show the parent alone.
system: Haemophilus parainfluenzae; assay: growth AUC normalised to DMSO control (fraction of control); higher = less growth inhibition, active = hit call of the paper; conditions: 20 µM
Outline: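 Three biological replicates were carried out, with OD578 read hourly for 24 h. Before inoculation at a starting OD578 of 0.01, pathogens were passaged anaerobically twice; plates were pre-reduced mGAM containing 20 μM compound and 1% DMSO, sealed with breathable membranes, and the Haemophilus parainfluenzae medium carried added hemin and NAD. Area under each growth curve was calculated by the trapezoidal rule up to the exponential-to-stationary transition and normalised to DMSO controls on the same plate.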

Structure (SMILES)	growth AUC normalised to DMSO control
Cc1ccnc(NS(=O)(=O)c2ccc(N)cc2)n1 [Sulfamerazine]	0.994 (inactive)
COc1cc(C(=O)NS(=O)(=O)c2ccccc2C)ccc1Cc1cn(C)c2ccc(NC(=O)OC3CCCC3)cc12 [Zafirlukast]	0.825 (inactive)
CC(C)(Oc1ccc(C2CC2(Cl)Cl)cc1)C(=O)O (stereo unspecified) [Ciprofibrate]	1.01 (inactive)
NS(=O)(=O)c1cc2c(cc1C(F)(F)F)NC(Cc1ccccc1)NS2(=O)=O (stereo unspecified) [Bendroflumethiazide]	1.02 (inactive)
N=C(N)NC(=O)Cc1c(Cl)cccc1Cl [Guanfacine hydrochloride]	1.01 (inactive)
C[n+]1ccccc1/C=N/O [Pralidoxime chloride]	0.915 (inactive)
